# Unmarked numbers belong to inactive results.
# Test system: Madurella mycetomatis MM55
# Experiment: percent growth relative to solvent control; higher = less inhibition, active = 20 or less
# Conditions: 100 µM; 7 days
row,Compound,percent growth
1,CC1COC(Cn2cncn2)(c2ccc(Oc3ccc(Cl)cc3)cc2Cl)O1 (centres undefined),0.489% (active)
2,Cc1nn(Cc2ccccc2)c(Cl)c1C(=O)NC1CCCCCC1,91.1%
3,Cc1cc(C2=NOC(c3cc(Cl)c(F)c(Cl)c3)(C(F)(F)F)C2)ccc1C(=O)NCc1ccc2c(c1)C(C)(C)OB2O (centres undefined),124%
4,CO/N=C(\C(=O)OC)c1ccccc1CO/N=C(\C)c1cccc(C(F)(F)F)c1,0.385% (active)
5,CO/C=C(/C(=O)OC)c1ccccc1Oc1cc(Oc2ccccc2C#N)ncn1,1.6% (active)
6,Nc1c2c(nc3sc4c(c13)CCCC4)CCCC2,-0.0392% (active)
7,Cc1cccc(C(=O)Nc2ccnc(N(C)C3CCN(CC(C)C)CC3)c2)c1,1.78% (active)
8,CC(C)(C)C(O)C(Oc1ccc(-c2ccccc2)cc1)n1cncn1 (centres undefined),-0.373% (active)
9,CCc1nn(C)c(C(=O)NCc2ccc(Oc3ccc(C)cc3)cc2)c1Cl,46.6%
10,O=C1O[C@@H](CO)CN1c1cc(F)c(C2=CCN(Cc3ccccc3)CC2)c(F)c1,70.2%
11,CO[C@@H]1CN(c2ccc(C#CC3(O)CN4CCC3CC4)c(Cc3ccccc3)n2)C[C@H]1O (some centres undefined),81.3%
12,Cc1nn(C)c(C)c1NS(=O)(=O)c1c(Cl)cc(-c2ccnc(N3CCNCC3)c2)cc1Cl,86%
13,O=C1O[C@@H](COc2ccon2)CN1c1cc(F)c(C2=CCN(Cc3ccccc3)CC2)c(F)c1,20.9%
14,CC1(C)OB(O)c2ccc(C3=NOC(c4cc(Cl)c(F)c(Cl)c4)(C(F)(F)F)C3)cc21 (centres undefined),-0.6% (active)

# From the supplement of paper PMC5940239
